Laboratory results taken from article PMC5540273 (PLoS ONE, 2017).

The compounds below were run on TRKB. Details: concentration: 1 μM, replicates: in singlicate; n = 1.
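Note: KINOMEscan kinase panel screen.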

Row | SMILES | %Inh
1 | Nc1ncnc2scc(-c3ccc(NC(=O)Cc4cc(F)ccc4F)cc3)c12.O=C(O)C(F)(F)F [SB-731254-M] | 72%
2 | CC(C)c1nc(-c2ccc(F)c(NS(=O)(=O)c3c(F)cccc3F)c2)c(-c2ccnc(Nc3ccc(N4CCOCC4)nc3)n2)s1 [GSK1804250] | 0%
3 | NCCC(NC(=O)c1cc(Br)c(-c2ccnc3[nH]ccc23)s1)c1ccccc1.O=C(O)C(F)(F)F.O=C(O)C(F)(F)F (centres unmarked) [GSK1307810] | 59%
4 | COc1ccc(NC(=O)c2ccoc2)cc1-c1ccc(C(=O)NCC2CC2)cc1 [GW810437] | 26%

The compounds below were run on T1, TRKC. Details: concentration: 1 μM, replicates: in singlicate; n = 1.
T1 construct: gene NTRK3

Row | SMILES | %Inh
5 | CCn1c(-c2nonc2N)nc2c(-c3ccccc3)ncc(OCCCN)c21.O=C(O)C(F)(F)F.O=C(O)C(F)(F)F [GSK260205] | 26%
6 | Cc1ccc(-c2ccc3occ(-c4ccc(S(C)=O)cc4)c3c2)nn1 (centres unmarked) | 11%
7 | Cn1cc(-c2ccc3c(c2)CCN3C(=O)Cc2cc(F)cc(F)c2F)c2c(N)ncnc21 [GSK2634140] | 38%
8 | COc1ccc(C)c(Nc2ccnc(Nc3ccc(-c4cnc[nH]4)cc3)n2)c1.Cl [GW784041] | 0%
9 | c1ccc(Oc2ccc(Nc3ccnc4cc(-c5ccc(CN6CCCCC6)o5)ccc34)cc2)nc1 [GW567143] | 27%
10 | CN(c1ccc(F)c(NC(=O)c2cccc(OC(C)(C)C#N)c2Cl)c1)c1ccc2nc(NC(=O)C3CC3)sc2n1 | 11%
11 | COc1cc(Nc2nccc(N3CCC(NS(=O)(=O)c4ccc(NC(C)=O)cc4)CC3)n2)cc(OC)c1OC [GSK1379825] | 15%
12 | Cc1ccc(C)c(NC(=O)Nc2ccc(C)c(-c3ccc(C(=O)Nc4ccncc4)cc3)c2)c1 [GSK1398473] | 0%
13 | CCNc1nccc(-c2c(-c3ccc(F)cc3)ncn2C2CCN(C)CC2)n1 | 0%
14 | Cc1ccc(NC(=O)c2cccc(N3CCCCC3)c2)cc1-c1ccc(C(=O)NCC2CC2)cc1 [GSK1917008] | 0%
15 | Cl.Cl.NCC(NC(=O)c1cc(-c2cccnc2)c(-c2ccnc3[nH]ccc23)s1)c1ccccc1 (centres unmarked) [GSK1323434] | 48%
16 | COc1cccc(-c2nc(-c3ccccc3)[nH]c2-c2ccncc2)c1 [SB-610250] | 22%
17 | Cn1cc(-c2cnc(N)c3c(-c4ccc5c(c4)CCN5C(=O)Cc4ccccc4)csc23)cn1 [GSK2593074] | 66%
18 | CN(C)CCNS(=O)(=O)c1ccc(-c2ccnc3[nH]ccc23)cc1 [GSK977620] | 54%
19 | O=C(Nc1n[nH]c2nc(-c3cccc(O)c3)ccc12)C1CC1 [SB-711805] | 24%
20 | Nc1cccc(-c2ccc3c(N)n[nH]c3c2)c1 [GSK2193613] | 19%
21 | Cl.O=C(Nc1ccc(Oc2ccc3[nH]c(NC(=O)c4ccco4)nc3c2)cc1)Nc1cc(C(F)(F)F)ccc1F [GW683134] | 97.4%
22 | COc1cccc2c(-c3ccncc3)c(-c3ccc(F)cc3)nn12 [GW468513] | 0%
23 | COc1cc(Nc2ccnc3cc(-c4ccncc4)ccc23)cc(OC)c1OC.Cl [GW494610] | 37%

Row | SMILES | %Inh
24 | O=C(O)C(F)(F)F.O=c1[nH]ccc2nc(N[C@@H]3CCNC3)nc(Nc3ccc4c(c3)S(=O)(=O)CC4)c12 [GSK2181306] | 84%
25 | Cl.N#CCc1ccc(Nc2nccc(Nc3ccc(Oc4ccccc4)cc3)n2)cc1 [GW639905] | 34%
26 | Cc1ccc(O)cc1Nc1ccnc2cc(-c3ccc(CN4CCCCC4)o3)ccc12 [GW557777] | 0%
27 | Cl.Cl.NC(CNC(=O)c1cc(Br)c(-c2ccnc3[nH]ccc23)s1)c1ccccc1 (centres unmarked) [GSK1322949] | 85%
28 | CN(c1ccc2c(c1)nc(NCc1ccccc1)n2C)c1ccnc(Nc2ccc(CS(C)(=O)=O)cc2)n1.Cl [GW811603] | 55%
29 | Cc1ccc(O)cc1Nc1ccnc2ccc(C(C)(C)C)cc12 [GW856805] | 11%
30 | COC(=O)Nc1nc2ccc(Oc3ccc(NC(=O)Nc4cc(C(F)(F)F)ccc4F)cc3)cc2[nH]1.Cl [GW654607] | 98.9%
31 | Cn1cc(-c2ccc3c(c2)CCN3C(=O)Cc2cc(F)cc(C(F)(F)F)c2)c2c(N)ncnc21 [GSK2635225] | 69%
32 | COc1cccc(CC(=O)N2CCc3cc(-c4cn(C)c5ncnc(N)c45)ccc32)c1 [GSK2608899] | 52%
33 | N#Cc1cnc2cc(-c3cnc(CNCCN4CCOCC4)s3)ccc2c1Nc1ccc(Oc2ccccc2)cc1 [GW664114] | 46%
34 | O=C(Nc1n[nH]c2cc(-c3cccs3)ccc12)C1CC1 [SB-731284] | 3%
35 | CN(C)CCOc1ccc(-c2cc(-c3ccc(Cl)c(O)c3)c(-c3ccncc3)[nH]2)cc1.Cl.Cl [SB-684387] | 36%
36 | Cc1cccc(Nc2nc(NCCN)ncc2C(N)=O)c1 [GSK1292139] | 43%
37 | COC(=O)Nc1nc2cc(Oc3ccc(NC(=O)Nc4cccc(SC)c4)cc3)ccc2[nH]1.Cl [GW697999] | 90%
38 | Nc1ncnc2scc(-c3ccc(NC(=O)Cc4cc(F)ccc4F)cc3)c12.O=C(O)C(F)(F)F [SB-731254-M] | 71%
39 | CC(C)c1nc(-c2ccc(F)c(NS(=O)(=O)c3c(F)cccc3F)c2)c(-c2ccnc(Nc3ccc(N4CCOCC4)nc3)n2)s1 [GSK1804250] | 0%
40 | NCCC(NC(=O)c1cc(Br)c(-c2ccnc3[nH]ccc23)s1)c1ccccc1.O=C(O)C(F)(F)F.O=C(O)C(F)(F)F (centres unmarked) [GSK1307810] | 47%
41 | COc1ccc(NC(=O)c2ccoc2)cc1-c1ccc(C(=O)NCC2CC2)cc1 [GW810437] | 21%
